# Screening data as filed in PubChem.
# HEK293 tox: cytotoxic compounds in HEK 293 cells; HEK 293 viability, ATP luminescence (CellTiter-Glo), 48-72 h; Potency, µM (top dose mostly 115 µM), usual class: inhibitors; 6.6% of 94,000 active; AID 1345083; further: nearly all actives have a fitted effect of over 60% in size
#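 Read-out: CellTiter-Glo ATP luminescence. Cells: HEK 293, 250 cells/well. Exposure: 48 or 72 hr, 37 degree Celsius.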
# 3T3 cytotox: NIH 3T3 cell cytotoxicity | NIH 3T3 viability, CellTiter-Glo ATP luminescence, 48-72 h | Potency, µM (doses to about 96.7 µM), most hits filed as inhibitors | 4.3% of 94,000 active; further: nearly all actives have a fitted effect of over 55% in size
#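 ATP-dependent luminescence (CellTiter-Glo) served as the viability signal for NIH 3T3 cells treated with compound for 48 or 72 hr at 37 °C.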
# NPR1 antag: antagonists of human natriuretic peptide receptor Npr1. P16066. HEK293 hNpr1 GloSensor cGMP, ANP-stimulated luminescence. Potency, µM (titrated, usually from 46.3 µM), usual class: inhibitors. 1.6% of 76,000 active. AID 1347048; calls by dose curve; further: nearly all actives have a fitted effect of over 60% in size
#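 HEK293 cells stably expressing human Npr1 and cGMP GloSensor pGS-40F, loaded 2 h with 2% GloSensor reagent, given compound 30 min at room temperature. Luminescence read before and 20 min after 0.1 nM hNppA.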
# SNCA expr inhib: reduces expression of the alpha-synuclein gene; HEK-293 SNCA-luciferase knock-in, luminescence, 24 h; Potency, µM (top dose mostly 57.2 µM), actives largely listed as inhibitors; 0.17% of 140,000 active; AID 1671194; further: nearly all actives have a fitted effect of over 45% in size
# FLuc inh: Photinus pyralis luciferase inhibition. P08659. purified P. pyralis luciferase, luminescence, biochemical. Potency, µM (highest dose often 115 µM), usual class: inhibitors. 2.5% of 76,000 active. AID 1347043; further: nearly all actives have a fitted effect of over 65% in size
#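 Biochemical qHTS: compound (6-point titration) added to 10uM D-luciferin plus 10uM ATP in Tris acetate pH 7.5 buffer with Mg, Tween-20 and BSA, then purified enzyme at 10nM; light output imaged.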
# SNCA viab count: counter-screen for SNCA expression inhibitors: cell viability | Potency, µM (highest dose often 57.1 µM), actives largely listed as cytotoxic | 0.12% of 150,000 active | HEK-293-SNCA-luc viability, GF-AFC fluorescence, 24 h | AID 1671193; further: nearly all actives have a fitted effect of over 30% in size
#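 HEK-293-SNCA-luc cells (1500/well) plated 24 h, then exposed 24 h to a dilution series; GF-AFC added 30 min at 37C, fluorescence 405/540 nm; normalised to medium-only and DMSO wells, Hill fit.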
# Npr1 antag conf: confirmation of human Npr1 natriuretic peptide receptor antagonists. shares compounds with NPR1 antag. HEK293 hNpr1 cGMP GloSensor luminescence, ANP-stimulated. Potency, µM (series often up to 57.6 µM), actives largely listed as inhibitors. 76% of 1,400 active; calls by dose curve; further: nearly all actives have a fitted effect of over 70% in size
# Npr2 selectivity: hNpr2 antagonism, selectivity versus Npr1; shares compounds with NPR1 antag; HEK293 hNpr2 GloSensor cGMP luminescence, CNP-stimulated; Potency, µM (highest dose often 57.6 µM), hits mostly inhibitors; 67% of 1,400 active; calls by dose curve; further: nearly all actives have a fitted effect of over 70% in size
# FLuc counter: counter-screen for Npr1 antagonists: firefly luciferase inhibitors | shares compounds with NPR1 antag | purified FLuc enzyme, luminescence, Km substrate | Potency, µM (titrated, usually from 57.6 µM), usual class: inhibitors | 0.7% of 1,400 active; further: series mostly up to about 58 µM
# GloSensor cGMP: counter-screen for Npr1 antagonists: GloSensor control cell line; shares compounds with NPR1 antag; AID 1347051; Potency, µM (titrated, usually from 57.6 µM), hits mostly inhibitors; 69% of 1,400 active; HEK293 GloSensor cGMP, SNP-stimulated, luminescence; calls by dose curve; further: nearly all actives have a fitted effect of over 70% in size
# A number is an active result; - = inactive; ? = inconclusive; . = no result given; [ ] = dose if it differs, or a comment. In the library only some 7.4% were active in any assay of this set; here they are far more common. Unless noted, the call rests on the fitted dose curve; in most records, active means well fitted curve in the direction sought with a large enough effect; inconclusive means small, poorly fitted or top-dose-only effect, or another doubt; inactive means no such curve, though single readings can be large; an effect the other way counts as inactive or inconclusive.
SMILES,HEK293 tox,3T3 cytotox,NPR1 antag,SNCA expr inhib,FLuc inh,SNCA viab count,Npr1 antag conf,Npr2 selectivity,FLuc counter,GloSensor cGMP
O=C1NCc2ccccc2CC12CCCN2Cc1ccc(Br)cc1 (stereo not given),?,?,.,-,.,-,-,-,-,-
COc1ncccc1-c1cc(C(=O)NCCN(C)C)c2c(c1)ncn2C,.,.,.,.,.,.,-,-,-,-
c1cc(CN2CCNc3cc(-c4ccsc4)ncc3C2)ccn1,?,-,-,-,?,-,.,.,.,.
COc1cccc(C(=O)Nc2ccc3c(N4CCOCC4)ncnc3c2)c1,-,-,-,-,?,-,.,.,.,.
O=C(c1ccc(F)cc1)N1CCC2(CC1)CC(N(Cc1ccc(F)cc1)C1CC1)CCO2 (stereo not given),?,?,?,?,-,-,?,?,-,?
COCCCNC(=O)c1ccccc1-c1ccc(OC)nn1,-,-,.,.,.,.,.,.,.,.
COc1cccc(-c2cn3cc(C(=O)N(C)C)nc3s2)c1,?,?,.,?,.,-,.,.,.,.
CN(C)c1cc(=O)c2ccnc(-c3ccc(F)c(Cl)c3)c2o1,-,?,-,-,-,-,.,.,.,.
COc1cc(CNC(=O)c2ccc3c(c2)N(C(=O)c2ccc(F)cc2)CC3)cc(OC)c1,?,?,?,?,-,?,21.7µM,24.3µM,-,21.7µM
Cn1c2c(c3ccccc31)CN(C(=O)Nc1ccccc1)CC2,-,?,-,-,-,-,.,.,.,.
O=C(Nc1ccc(Oc2ccccc2)cc1)O[C@@H]1CO[C@H]2[C@@H]1OC[C@@H]2NC(=S)Nc1cccc2ccccc12,?,?,10µM,?,-,-,5.4µM,6.9µM,-,6.1µM
COCCNC(=O)CN1CN(c2ccccc2)C2(CCN(C(=O)C3CCCCC3)CC2)C1=O,-,-,-,-,-,-,.,.,.,.
COc1ccc(CN(C)C(=O)c2ccc3oc(C)cc3c2)c2cccnc12,?,?,5.01µM,-,-,?,6.85µM,6.85µM,-,4.32µM
O=C(c1cc2n(n1)CC(c1ccc(Cl)cc1)OC2)N1CCN(c2ccc(Cl)cc2)CC1 (stereo not given),32µM,?,13µM,-,-,-,?,?,-,?
O=C(c1ccc(F)cc1)N1CCC(Cc2nc(-c3ccccc3)no2)CC1,?,?,5µM,?,-,-,4.8µM,6.1µM,-,5.4µM
O=C(C1COc2ccccc2O1)N1CCc2onc(-c3cccc(F)c3)c2C1 (stereo not given),-,?,-,-,-,-,.,.,.,.
COc1ccc(C(=O)NC2CCCN(c3cc(-c4ccc(Cl)cc4)[nH]n3)C2)c(C)c1 (stereo not given),-,-,?,-,-,-,?,?,-,?
O=[S+]([O-])(Nc1ccccc1)c1ccc2c(c1)OCCN(Cc1cccnc1)C2,?,?,22µM,-,-,-,40µM,?,-,40µM
COc1cccc(-c2noc(CC3CCN(C(=O)c4cccc(F)c4)CC3)n2)c1,?,?,6.3µM,-,-,-,6.1µM,6.9µM,-,4.8µM
CCN1C(=O)CCN(C(=O)c2ccnn2CC)CC12CCOCC2,-,-,.,-,.,-,.,.,.,.
Cc1nnc2ccc(N3CCCN(C(=O)c4ccccc4Cl)CC3)nn12,-,-,.,.,.,.,.,.,.,.
O=C(NCc1ccccc1)c1ccccc1OC1CN(Cc2ccsc2)C1,?,28µM,-,?,-,-,?,-,-,-
Fc1ccc2c(c1)nc1n2[C@@H](CNCc2cnc3ccccc3c2)COC1,?,-,35µM,-,-,-,40µM,?,-,40µM
COc1ccccc1Nc1ncc2c(n1)CN(C(=O)c1ccccc1)CCN2,?,?,32µM,?,-,-,40µM,?,-,40µM
COc1ccc(C(=O)N2CCC3(CC2)N=C(c2ccc(Br)cc2)NO3)cc1OC,?,-,10µM,-,-,-,6.9µM,11µM,-,6.9µM
SMILES,HEK293 tox,3T3 cytotox,NPR1 antag,SNCA expr inhib,FLuc inh,SNCA viab count,Npr1 antag conf,Npr2 selectivity,FLuc counter,GloSensor cGMP
COc1ccc([C@@H]2CN(c3nnnn3-c3ccccc3)C[C@H]2NC(C)=O)cc1,-,-,?,-,-,-,?,?,-,-
CC1Oc2ccc(NC(=O)Cc3cccs3)cc2CN(Cc2ccc(Cl)cc2)C1=O (stereo not given),?,40µM,14µM,?,-,?,27µM,27µM,-,24µM
CCN1c2cc(C(=O)NCCC3=CCCCC3)ccc2C(=O)N2CCCCCC21 (stereo not given),?,?,-,-,-,-[12.5 µM],.,.,.,.
COCCN1C(=O)c2ccccc2C(C(=O)Nc2cc(Cl)ccc2OC)C12CCCC2 (stereo not given),?,-,?,-,-,-,14µM,8.6µM,-,-
Cc1cc(C)cc(-c2ccc(CN3CCCC(NC(=O)C4CC4)C3)cc2)c1 (stereo not given),-,-,.,-,.,-[12.5 µM],.,.,.,.
Cc1nnc2ccc(N3CCCC(NS(C)(=O)=O)C3)nn12 (stereo not given),-,-,.,.,.,.,.,.,.,.
CCCCN(C)C(=O)CC1CCN(c2ccnc(OC)n2)CC1,?,?,11µM,-,-,?,17µM,15µM,-,11µM
CCNC(=O)N1CCC(Cc2ccc(C(=O)NCCc3c[nH]c4ccccc34)cc2)CC1,25.1µM,17.8µM,14.1µM,-,-,-,24.3µM,24.3µM,-,27.3µM
O=C(c1ccc(F)cc1F)N1CCC2(CC1)N=C(c1ccc(Cl)cc1)NO2,?,?,14.1µM,-,-,-,24.3µM,24.3µM,-,21.7µM
CN(C)c1cc(=O)c2ccnc(-c3cccc(C(F)(F)F)c3)c2o1,?,?,-,-,-,-,.,.,.,.
Cc1nn(Cc2ccccc2)c(C)c1[C@@H]1C=C[C@@H](NC(=O)c2ccc3c(c2)OCO3)C1,28µM,?,32µM,-,-,-,35µM,35µM,-,35µM
COc1cccc(CN2CC(Oc3ccccc3C(=O)N3CCOCC3)C2)c1,-,-,.,-,.,-,.,.,.,.
COCCCn1c(=O)c(C(=O)N2CCN(C(=O)Cc3ccccn3)CC2)nc2cccnc21,-,-,.,-,.,-,.,.,.,.
